CRFR2-BP ag = agonists of human CRF-binding protein/CRF-R2 receptor complex. AID 588473. actives 0.46% (n = 350,000). activation, % at 13.2 µM. HEK293 CRF-R2/CRF-BP, calcium dye fluorescence (FLIPR); percent of saturating CRF peptide response;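 active = activation of at least 50%, plus an integration ratio under a set limit after plate pattern correction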;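 note: plate controls were neutral control wells without compound for no effect and CRF at EC100 for full effect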
Cardiac RTF inh = cardiac RTF calcium desensitization | P19429+P45379 | inhibition, % at 7.15 µM | IANBD-labeled cardiac RTF, Ca2+ fluorescence | AID 493244 | actives 0.12% (n = 340,000);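 active = inhibition above the mean inhibition of all tested compounds plus 3 SD, cut at about 17% in these data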;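 note: assay run at fixed EC70 calcium of 1.6 mM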
Myeloid diff MLP = promotes myeloid progenitor differentiation | AID 624256 | actives 1% (n = 360,000) | ER-HoxA9 myeloid progenitors, lysozyme-GFP differentiation, flow cytometry | calls only at 10 µM;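 active = normalized GFP-positive differentiation at or above the plate's own cutoff, the solvent-only control mean plus 3 SD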;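 note: cells exposed to compound for four days before flow analysis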
cardiac RTF act = cardiac RTF calcium sensitization. P19429+P45379. IANBD-labeled TnC RTF fluorescence at EC20 calcium; 0% EC20 calcium, 100% full calcium. actives 0.24% (n = 340,000). activation, % at 7.2 µM;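 active = activation above the mean over all tested compounds plus 3 SD, cut at about 30% in these data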;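 note: rise in fluorescence read as greater calcium sensitivity of cardiac thin filaments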
CRFR2-BP antag = antagonists of CRF-binding protein/CRF-R2 receptor complex. HEK293 CRF-R2/CRF-BP, CRF-induced calcium fluorescence. inhibition, % at 11.8 µM. actives 0.59% (n = 350,000);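 active = inhibition of the ligand-induced calcium signal above about 50% at the single tested concentration, limit read from the data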
* hit, by the source's call; i = inactive; ? = inconclusive; / = no result given; + = active, no number. Compounds with a hit are over-represented: about 2.2% of the library has one in this group of screens.

SMILES	CRFR2-BP ag	Cardiac RTF inh	Myeloid diff MLP	cardiac RTF act	CRFR2-BP antag
CN1C(=O)CC(c2cn(Cc3ccccc3)c3ccccc23)C1=O (stereo not drawn)	2	-1	+	-4	3
O=S(=O)(N/N=C1/CC(c2ccccc2)Oc2ccccc21)c1ccccc1 (stereo not drawn)	5	-3	+	0	6
CCCCCn1c(NC(=O)c2ccco2)c(S(=O)(=O)c2ccc(C)cc2)c2nc3ccccc3nc21	0	-4	+	4	5
COc1ccc(N2CCN(C(=O)C(=O)c3cn(CC(=O)N4CCCCCC4)c4ccccc34)CC2)cc1	-1	1	+	0	7
O=C(/C=C/c1c(F)cccc1Cl)NCCCN1CCOCC1	-1	2	i	-6	-6
COc1ccc(/C=C2\Oc3cc(OCC(=O)N4CCC[C@H]4C(=O)O)ccc3C2=O)c(OC)c1	1	-44	i	30*	4
C=CCc1cc(Cl)ccc1OCCn1ccnc1	2	-6	+	-6	4
Cc1cc(C(=O)COc2cccc3cccnc23)c(C)n1C	190*	-134	i	53*	-136
CCn1c(SCC(=O)c2c[nH]c3ccccc23)nc2cc(S(=O)(=O)N3CCOCC3)ccc21	2	-3	+	-4	-10
Cc1c(C(=O)NCCCN2CCOCC2)oc2c1C1(CCC2)SCCS1	0	-16	i	11	-32
CC(=O)N1c2c(ccc3ccccc23)C(C)CC12CCCCC2 (stereo not drawn)	3	-3	i	0	-8
CN1C(=O)C(O)(CC(=O)c2ccccc2O)c2cc(Br)ccc21 (stereo not drawn)	-1	-12	?	8	1
CCCn1c(C(C)NS(=O)(=O)c2ccccc2)n[nH]c1=S (stereo not drawn)	-1	-9	i	-1	62*
CN(C)CCCN(C(=O)/C=C/c1cccs1)c1nc2ccc(F)cc2s1	6	2	+	2	-17
COc1ccc(Cl)cc1NC(=O)CSc1nc(NS(=O)(=O)c2ccc(C)cc2)cc(=O)[nH]1	5	-16	+	-2	0
NC(=Nc1ccccc1)Nc1ccccc1	147*	0	i	-5	29
CCn1cc(S(=O)(=O)Nc2ncccn2)cn1	1	-5	i	-1	-5
Cc1ccc(Cn2c(C(C)Nc3nc(-c4ccc(Cl)cc4)cs3)nc3cc(C(=O)NCCCO)ccc32)cc1 (stereo not drawn)	-2	6	+	6	1
Cc1ccccc1OCC(=O)OCC(=O)c1c[nH]c2ccccc12	1	-2	i	-3	87*
C#CCOC(=O)CCCNc1ccc([N+](=O)[O-])cc1[N+](=O)[O-]	0	3	i	-3	11
O=C(Nc1cccc(S(=O)(=O)N2CCCCC2)c1)c1ccccc1NS(=O)(=O)c1ccc(F)cc1	64*	-4	i	7	85*
O=C1/C(=C\c2cccnc2)SC(=S)N1c1ccc(F)cc1	-2	-8	+	0	-12
CCOC(=O)N1CCN(C(=O)c2c[nH]c3ccc(S(=O)(=O)N(C)c4cccc(C)c4)cc3c2=O)CC1	82*	-8	i	6	-62
CCn1c2ccccc2c2cc(NC(=O)c3cccc(OC)c3OC)ccc21	3	-6	+	-2	-2
O=C(O)c1cccc(S(=O)(=O)Nc2ccccc2C(=O)NCCc2ccccc2)c1	0	4	+	-6	13
SMILES	CRFR2-BP ag	Cardiac RTF inh	Myeloid diff MLP	cardiac RTF act	CRFR2-BP antag
CCN(CC)c1ccc(/C=C(/C#N)c2nc3ccc(C)cc3[nH]2)c(OC(C)C)c1	176*	-459	+	174*	-180
O=C(NCC1CCCO1)C1CCCN(S(=O)(=O)c2cccc3nsnc23)C1 (stereo not drawn)	1	-2	i	-2	-8
Cc1cccc(NC(=O)CN2C(=O)N/C(=C/c3ccc(C)s3)C2=O)c1	16	-15	+	21	-21
O=C(CSC(=O)c1ccccc1)Nc1ccccc1F	2	-3	i	7	-5
O=C(N/N=C/c1cc([N+](=O)[O-])cc(Br)c1O)C12CC3CCC(CC(C3)C1)C2	117*	2	i	-1	-30
COc1ccc(C(=O)O)cc1S(=O)(=O)Nc1ccc(N2CCCCC2)cc1	1	0	i	-3	-7
CN(C)c1ccc(/C=C/c2nc3ccccc3s2)cc1	65*	-12	+	6	-84
COc1cccc2c1C(=O)c1c(O)c3c(c(O)c1C2=O)C[C@](O)(C(C)=O)C[C@H]3O[C@@H]1C[C@@H](N)[C@@H](O)[C@@H](C)O1	64*	-216	/	184*	-66
O=C(COC(=O)c1cc(Cl)cc(Cl)c1)NCc1ccco1	0	6	i	-5	3
Cc1ccc(CC(=O)OC(C)C(=O)NC2CCCCC2C)cc1C (stereo not drawn)	1	-9	i	-2	2
O=C(N/N=C/c1ccc(O)c2ncccc12)c1cccc(Br)c1	124*	-2	?	4	-193
NNC(=O)c1ccc(COc2ccc3c(c2)CCC3)o1	1	2	i	-2	-19
O=S(=O)(Nc1cccc(-c2cn3c(n2)SCC3)c1)c1ccccc1	-2	-3	i	2	0
COC(=O)c1nn(C)c(=O)[nH]c1=O	-1	3	i	-1	6
Cc1cc(OCC(=O)Nc2ccc(N3CCN(C(=O)c4ccco4)CC3)cc2)cc(C)c1Cl	-1	3	/	-20	18
O=C(NCc1ccco1)C12CC3CC(CC(C3)C1)C2	1	-7	i	7	-7
COc1ccccc1Nc1cc2cc(Br)ccc2c(=O)[nH]1	2	-5	+	0	-2
COc1ccc(C(c2sc3nc(C)nn3c2O)N2CCN(CCO)CC2)cc1OC (stereo not drawn)	1	-4	+	7	6
Cc1ccc(C(=O)Nc2nnc(-c3ccco3)o2)cc1	-4	1	i	6	33
CN(C)CCCN(C(=O)c1cccs1)c1nc(-c2ccccc2)cs1	0	-9	+	1	-17
COc1ccc(CN2CC[C@@H]3CN(C(C)=O)[C@H](c4ccccc4Br)C[C@@H]32)cc1	/	/	i	/	/
CCN(CC)S(=O)(=O)c1ccc(Cl)c(NC(=O)c2cc(Cl)cc(Cl)c2)c1	1	4	i	1	53*
O=C(Nc1cc(C(=O)Nc2ccccc2C(=O)O)cc(C(=O)Nc2ccccc2C(=O)O)c1)c1ccccc1	0	0	i	-9	104*
CN1CCN(CC(=O)Nc2cc(N(C)C)nc3ccccc23)CC1	-2	-7	i	-1	58*
CC1=CC(C)(C)N(C(=O)CSc2ncn[nH]2)c2ccccc21	4	5	i	-2	-19
COc1ccc(N(Cc2cc3cccc(C)c3[nH]c2=O)S(=O)(=O)c2ccc(Cl)cc2)cc1	1	-4	?	-2	-12
C[C@@H](CC#N)CN1CC[C@H](C(C)(C)C)CCC1=O	-1	-1	i	3	5
CC1(C)C[C@H]2C3=CCC4[C@@]5(C)CC[C@H](O[C@@H]6O[C@H](C(=O)O)[C@@H](O)[C@H](O)[C@H]6O)[C@@](C)(CO)C5CC[C@@]4(C)[C@]3(C)C[C@H](O)[C@@]2(CO)[C@@H](O)[C@@H]1O (stereo partly drawn)	-1	-13	i	4	-1
CC1CCN(C(=O)c2cc(-c3ccco3)on2)CC1	0	-3	i	-1	-1

Screening results: PubChem BioAssay, several laboratories
